About 230 (0.07%) of roughly 330,000 compounds were called active. Many of the other results were omitted from the sample, so actives are more common in it than they were. Values without a mark were called inactive.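 The calls were made as follows: active = more than half of a compound's replicate wells show inhibition beyond 50%, single wells judged on their own value; inconclusive = some, but no more than half, of replicates pass 50% inhibition; inactive = no replicate passes 50% inhibition.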

Sequence of Lysine-specific demethylase 4C (Homo sapiens) (Q9H3R0 1-420 limits assumed): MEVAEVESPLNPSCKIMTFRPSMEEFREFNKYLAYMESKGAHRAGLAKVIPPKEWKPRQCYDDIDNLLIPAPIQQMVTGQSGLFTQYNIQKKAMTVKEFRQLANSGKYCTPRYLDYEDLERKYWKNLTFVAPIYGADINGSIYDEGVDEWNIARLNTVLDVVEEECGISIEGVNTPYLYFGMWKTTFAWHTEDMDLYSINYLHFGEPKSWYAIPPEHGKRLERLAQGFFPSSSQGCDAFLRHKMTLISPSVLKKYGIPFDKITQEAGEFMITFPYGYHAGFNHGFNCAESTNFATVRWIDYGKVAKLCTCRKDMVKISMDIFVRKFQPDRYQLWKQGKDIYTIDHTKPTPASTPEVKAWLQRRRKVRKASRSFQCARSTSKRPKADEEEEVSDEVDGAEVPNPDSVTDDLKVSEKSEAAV

This experiment has as its target Lysine-specific demethylase 4C (Homo sapiens) (UniProt Q9H3R0). The experiment can be described thus: JMJD2C H3K9me3 demethylation blockers – biochemical, fluorescence, DELFIA europium, primary screen (AID 2099).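 Also: signal counts dimethyl H3K9 product captured on neutravidin plate; 0% = median of DMSO wells and 100% = 0.3 times that DMSO median.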 The settings on record: GST-JMJD2C(1-420) H3K9me3 demethylation, at 2.35 µM, stronger effect = higher value.
For the compound `Cc1cc(=O)n2nc(N3CCC(C(=O)Nc4c(F)c(F)c(F)c(F)c4F)CC3)sc2n1`, the inhibition is 1.58%.

Take `Cc1noc(NS(=O)(=O)c2ccc(N3CC(O)=C(c4ccccc4)C3=N)cc2)c1C`: the inhibition was -10.1%.

Turning to `O=C(COC(=O)c1ccccc1NC(=O)c1ccco1)Nc1ccc2c(c1)OC(F)(F)O2`, the inhibition is -7.33%.

For the compound `CCOc1ccc(C(C)=O)cc1COC(=O)c1cnc(Cl)c(Cl)c1`, the inhibition is -8.14%.

`CCc1ccc(-c2nnn(Cc3nn[nH]n3)n2)cc1`: the inhibition was 57.7% (active).

On to `COc1ccc(NC(=O)C2CCC(CNc3c(N4CCCCC4)c(=O)c3=O)CC2)c(OC)c1` (centres undefined), for which the inhibition is -6.37%.

Take `CCOc1ccc(N(C)Cc2cc(=O)oc3ccc(OC)cc23)cc1`: the inhibition is -5.29%.

Take `CCC(CO)Oc1cc(NC(=O)c2cccc(F)c2)c2ncn(C(C)C)c2c1` (centres undefined): the inhibition is -5.85%.

Regarding `CCOc1cnc(-c2c(-c3ccccc3Cl)noc2C)o1`, the inhibition was 0.379%.

For the compound `Cc1cc(NC(=O)Nc2c[nH]c(=O)[nH]c2=O)ccc1Br`, the inhibition is 53.4% (active).

Turning to `Cc1ccc(NC(=O)Nc2ccccc2)c(Br)c1`, the inhibition was 14.6%.

On to `CCOc1ccc(-n2c(N)c(C(=O)NCC3CCCO3)sc2=S)cc1` (centres undefined), for which the inhibition is -1.83%.

As for `CCC(C(=O)NCCC(C)C)N(Cc1ccccc1Cl)C(=O)c1snc(C(N)=O)c1N` (centres undefined), the inhibition is -1.98%.

Turning to `O=C(NCc1cccs1)c1ccc(CS(=O)Cc2ccccc2Cl)o1` (centres undefined), the inhibition was -4.03%.

In the case of `CCOc1ncccc1C(=O)OCC(=O)Nc1cccc(S(=O)(=O)N2CCCCCC2)c1`, the inhibition was 3.84%.

Take `COc1ccc(C2(CNC(=O)Cc3ccc(OC)c(OC)c3)CCCC2)cc1`: the inhibition was -23.7%.

Turning to `C=CCc1cc(S(=O)(=O)c2ccc(O)c(CC=C)c2)ccc1O`, the inhibition is 11.5%.

For `Cc1cc(C)c(S(=O)(=O)N2CCOCC2)cc1C`, the inhibition was 8.81%.

As to `COC(=O)c1cc(C(=O)NC(C)C2CC3CCC2C3)cc([N+](=O)[O-])c1` (centres undefined), the inhibition is -12.5%.

On to `COc1cccc2cc(C(=O)NCc3ccc(C)cc3)c(=N)oc12`, for which the inhibition was 0.845%.

Regarding `O=[N+]([O-])c1ncc(Br)cc1Nc1ccccc1`, the inhibition is -32.6%.

For the compound `CCC(C(=O)Nc1ccc(C(C)C)cc1)c1ccccc1` (centres undefined), the inhibition is -16%.

As for `CCCCCOC(=O)C1=C(C)Nc2nnnn2C1c1ccc(OC)c(OC)c1OC` (centres undefined), the inhibition is -7.05%.

In the case of `Cc1cc(C)n(CCNC(=O)CC2C(=O)NCCN2Cc2ccc(C)o2)n1` (centres undefined), the inhibition was -19.8%.

As for `CN(C(=O)CSc1cccc[n+]1[O-])C1CCCCC1`, the inhibition is -11.4%.

Consider `COc1cccc(COC(=O)C2CCN(S(=O)(=O)c3cccs3)CC2)c1OC`, for which the inhibition was -2.56%.

With `CC(C)N(Cc1nnc(-c2ccc(Cl)cc2)o1)C(=O)C1=COCCO1`, the inhibition was 0.031%.

As for `CC1CN(C(=O)COC(=O)c2cccc(NS(=O)(=O)c3ccccc3)c2)CC(C)O1` (centres undefined), the inhibition is -11.9%.

For the compound `O=c1ccc2c(-c3ccccc3S(=O)(=O)O)c3ccc(O)c(O)c3oc-2c1O`, the inhibition was 79.5% (active).

As for `CC1CN(C(=O)CCC(=O)NCCCN2CCC(Cc3ccccc3)CC2)c2cc(Cl)ccc2O1` (centres undefined), the inhibition was 2.61%.

`NS(=O)(=O)c1ccc(NC(=S)NNC(=O)c2cccs2)cc1`: the inhibition is 0.859%.

For the compound `CC(C)CCN1CCN(Cc2cn[nH]c2C2CCCCC2)CC1CCO` (centres undefined), the inhibition was -11.2%.

For the compound `COc1ccccc1NC1=NC(c2ccc(Cl)cc2)N=C(N)N1` (centres undefined), the inhibition was 0.933%.

As for `CC(C)Cn1c(N2CCN(C(=O)/C=C/c3ccccc3)CC2)nc2ccccc21`, the inhibition was 12%.

For the compound `COc1ccccc1C(=O)Nc1cccc(C(=O)N2CCOCC2)c1`, the inhibition was 4.92%.

With `COc1ccc(Cl)cc1N(CC(=O)N/N=C/c1ccc(OCC(N)=O)cc1)S(C)(=O)=O`, the inhibition was 4.78%.

Consider `O=C(COc1ccc(Cl)cc1Cl)NCCCNC(=O)c1cnccn1`, for which the inhibition is -5.15%.

Consider `CCOc1ccc(-c2noc(CCC(=O)NC3CCCC3)n2)cc1OC`, for which the inhibition is 7.26%.

Consider `CCCCn1c(N)c(N(CC(C)C)C(=O)c2ccc(-n3c(C)ccc3C)cc2)c(=O)[nH]c1=O`, for which the inhibition was -11.1%.

As to `OC(COc1ccc(CN2CCSCC2)cc1)CN1CCCCC1` (centres undefined), the inhibition is 6.13%.

`COc1cc2nc(CN(C)Cc3ccc(F)cc3)[nH]c(=O)c2cc1OC`: the inhibition is -7.12%.

Turning to `Cc1ccc(NS(=O)(=O)c2ccc(F)cc2)nc1`, the inhibition is -1.74%.

As for `Cc1ccc2nc(-c3ccc(NC(=O)CN(C)S(=O)(=O)c4ccccc4)cc3)sc2c1`, the inhibition was -15.6%.

As for `CC1=C(C(=O)N(C)C)C(c2ccccc2OC(F)F)NC(=O)N1` (centres undefined), the inhibition is 6.88%.

Regarding `COCc1cc(C)nc2sc3c(=O)n(-c4cccc5ccccc45)nnc3c12`, the inhibition was -7.85%.

In the case of `CCC1(C)N(O)C(C)(C)C(c2ccc(OC)cc2)=[N+]1[O-]` (centres undefined), the inhibition was 1.82%.

With `Cc1cccc(-c2noc(CCC(=O)NC3CCCC3)n2)c1`, the inhibition was 54.2% (active).

Take `CC(C)n1c(=S)[nH]c2cc(C(F)(F)F)ccc21`: the inhibition is 9.24%.

Take `CC(=O)Nc1ccc(NC(=O)C(C)OC(=O)C2CC(=O)N(CCc3ccccc3)C2)cc1` (centres undefined): the inhibition was 0.0499%.

With `C/C(=N\NC(=O)CCn1nc(C)cc1C)C(C)(C)C`, the inhibition is -1.66%.

As for `CCCCN(CCCC)CCNC(=O)CN1C(=O)COc2ccc(S(=O)(=O)N3CCOCC3)cc21`, the inhibition was -8.15%.

Regarding `O=C(OCC1O[C@@H](OC(=O)c2cc(O)c(O)c(O)c2)[C@@H](OC(=O)c2cc(O)c(O)c(O)c2)[C@@H](OC(=O)c2cc(O)c(O)c(O)c2)[C@@H]1OC(=O)c1cc(O)c(O)c(O)c1)c1cc(O)c(O)c(O)c1` (some centres undefined), the inhibition is 97.3% (active).

For the compound `CN(C(=O)c1ccccn1)c1nnc(-c2ccccn2)s1`, the inhibition was 58.4% (active).

Take `O=C1c2ccccc2C(=O)N1CCOc1ccc(F)cc1`: the inhibition is -6.36%.

In the case of `COc1ccc(C)cc1NC(=O)CCCN1C(=O)NC(C)(C)C1=O`, the inhibition was -6.72%.

Turning to `Cc1ccccc1-c1cc(C(=O)NCC2CC2)n(CC2CC(c3cccnc3)=NO2)n1` (centres undefined), the inhibition was -1.99%.

As for `CCCCn1c(N)c(N(CC(C)C)C(=O)c2cccc(S(=O)(=O)N3CCN(C(C)=O)CC3)c2)c(=O)[nH]c1=O`, the inhibition was -1.72%.

For `O=S(=O)(NCCc1ccccn1)c1cc(Cl)cc(Cl)c1O`, the inhibition is 6.23%.

With `O=C(CC(NS(=O)(=O)c1ccc(Cl)cc1)c1ccco1)NC1CCCC1` (centres undefined), the inhibition was -10.3%.

The record behind these values is PubChem BioAssay AID2099 (Broad Institute, 2009).
